We go through 18 compounds from PubChem BioAssay.

For experiment [1], the system named is Human papillomavirus type 1a protein E7 (residues 44-93). Kind of experiment: small molecules binding HPV E7 44-93 – biochemical, small-molecule microarray, residues 44-93, 635 nm fluorescence, primary screen (AID 1108).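 Also: E7 fragment applied at 1 µg/mL in TBST for 1 h at 4 C; score combines spot fluorescence with its signal to noise ratio.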 Conditions: fluorescence 635 nm, higher = more signal.
Experiment [2] in a line: hepatitis C replication reporter changes, two-sided – Huh7 cells, luciferase reporter, HCV replication inhibitor project, primary screen (AID 1109).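 Also: huh7 hepatoma cells harbouring a luciferase neomycin HCV replicon reporter; luciferase luminescence as measure of HCV replicon replication; test concentration not given here.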 As to conditions: Huh7 HCV replicon luciferase reporter, 48 h; higher = more signal. (Reporter assays use an easily measured gene product as a stand-in for the process of interest.)
Experiment [3] addresses Left-right determination factor 2 (Homo sapiens) (UniProt O00292). Kind of experiment: small molecules binding LEFTY2 protein – biochemical, small-molecule microarray, 635 nm fluorescence scan, primary screen (AID 1110). Conditions: higher = more signal.
For experiment [4], the target named is Calmodulin-1 (Homo sapiens) (UniProt P0DP23). Kind of experiment: small molecules binding calmodulin-1 with EGTA – biochemical, small-molecule microarray, Cy5-labelled CALM1, profiling panel (AID 1111).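 Also: labelled calmodulin applied in Tris saline Tween buffer holding calcium plus EGTA and DTT.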 As to conditions: Cy5-CALM1 binding fluorescence, higher = more signal.
The target is the same in experiment [5]. As to the kind of experiment: small molecules binding Ca-loaded calmodulin-1 – biochemical, small-molecule microarray, Cy5-labelled CALM1, plus calcium, artefact control for SMM control-protein annotation, profiling panel (AID 1112).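 Also: score merges spot fluorescence with signal to noise from triplicate slides.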 Conditions: Cy5-CALM1 binding fluorescence, higher = more signal.
A short description of experiment [6]: probe aWnt5a binding to arrayed compounds – biochemical, biotinylated probe, 635/667 nm fluorescence, primary screen (AID 1113).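 Also: score merges 667 nm fluorescence intensity with signal-to-noise per printed feature.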 As to conditions: small-molecule microarray, higher = more signal.
Experiment [7] in a line: probe aShh binding to arrayed compounds – biochemical, biotinylated probe, 635/667 nm fluorescence, primary screen (AID 1114).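 Also: probe is biotin-labelled aShh protein from a stem cell growth factor screen; measures binding of labelled protein to compounds printed on the slide; score merges feature fluorescence at 667 nm with signal-to-noise.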 As to conditions: small-molecule microarray, higher = more signal.
The nature of experiment [8]: probe aNog binding to arrayed compounds – biochemical, biotinylated probe, 635/667 nm fluorescence, primary screen (AID 1115).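 Also: probe is biotinylated aNog protein used at 0.15 µg/mL for 1 h at 4 C; z-score combines 667 nm fluorescence of each spot with its signal to noise.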 Conditions: small-molecule microarray, higher = more signal.
Experiment [9] has as its target Torsin-1A-interacting protein 1 (Homo sapiens) (UniProt Q5JTV8). As to the kind of experiment: compound microarray binding of lysate hLAP1 – cell lysate, small-molecule microarray, COS7 lysate, 635/667 nm fluorescence, primary screen (AID 1116). As to conditions: 635 nm fluorescence, higher = more signal.
Experiment [10] deals with Alpha-bungarotoxin (Bungarus multicinctus) (UniProt P60615). Kind of experiment: compounds binding labelled alpha-BTX control protein – biochemical, small-molecule microarray, Alexa647 label, 635/667 nm fluorescence, artefact control for SMM control protein annotation, profiling panel (AID 1117). As to conditions: alpha-BTX-A647 binding fluorescence, higher = more signal.
Chain of Alpha-bungarotoxin (Bungarus multicinctus) (P60615 whole entry, looked up): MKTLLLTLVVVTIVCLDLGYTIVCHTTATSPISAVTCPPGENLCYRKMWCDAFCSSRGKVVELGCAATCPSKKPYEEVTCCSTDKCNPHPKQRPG

Chain of Torsin-1A-interacting protein 1 (Homo sapiens) (Q5JTV8 whole entry, looked up): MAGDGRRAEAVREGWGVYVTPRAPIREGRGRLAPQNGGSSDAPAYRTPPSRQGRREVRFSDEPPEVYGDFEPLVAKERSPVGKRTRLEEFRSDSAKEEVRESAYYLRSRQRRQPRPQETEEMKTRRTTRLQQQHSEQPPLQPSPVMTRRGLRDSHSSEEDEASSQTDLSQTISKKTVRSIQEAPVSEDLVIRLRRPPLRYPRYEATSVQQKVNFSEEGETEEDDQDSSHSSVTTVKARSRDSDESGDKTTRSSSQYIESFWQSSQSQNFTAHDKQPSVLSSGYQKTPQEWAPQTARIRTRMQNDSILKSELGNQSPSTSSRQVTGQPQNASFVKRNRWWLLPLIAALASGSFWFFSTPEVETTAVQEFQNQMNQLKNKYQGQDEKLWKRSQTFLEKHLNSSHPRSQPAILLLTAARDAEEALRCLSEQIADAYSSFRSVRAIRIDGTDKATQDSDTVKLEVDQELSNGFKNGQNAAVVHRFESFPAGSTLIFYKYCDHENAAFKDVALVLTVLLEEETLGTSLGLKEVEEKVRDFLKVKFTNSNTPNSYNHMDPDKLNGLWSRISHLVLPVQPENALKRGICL
Chain of Left-right determination factor 2 (Homo sapiens) (O00292 whole entry, looked up): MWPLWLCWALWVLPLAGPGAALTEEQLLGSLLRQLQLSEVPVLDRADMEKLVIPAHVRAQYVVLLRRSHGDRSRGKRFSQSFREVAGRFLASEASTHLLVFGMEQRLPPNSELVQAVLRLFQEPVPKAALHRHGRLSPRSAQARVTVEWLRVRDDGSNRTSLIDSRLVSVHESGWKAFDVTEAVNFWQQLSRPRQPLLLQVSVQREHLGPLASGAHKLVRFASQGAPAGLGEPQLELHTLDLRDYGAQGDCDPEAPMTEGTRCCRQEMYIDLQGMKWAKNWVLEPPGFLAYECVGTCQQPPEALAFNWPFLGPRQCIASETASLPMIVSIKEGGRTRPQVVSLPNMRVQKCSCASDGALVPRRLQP

As for `CCCCN1CC=CC23O[C@@H]4C=CCCOC(=O)C4[C@H]2C(=O)N(CCO)[C@@H]3C1=O` (stereo not given in full), the composite z-score is -0.548 in experiment [1]; -1.02 in experiment [3]; -0.555 in [4]; -0.436 in [5]; -0.298 in [6]; 0.149 in experiment [7]. Further, the values for the composite z-score in [8], in [9] and in [10] were -0.249, -0.997 and -0.363, respectively. The z-score in experiment [2] was -0.161.

With `C=CCC(OC(C)=O)[C@@H]1[C@@H](N(Cc2cccc3ccccc23)C(=O)c2ccc(C)cc2)c2cc(OCCCO)ccc2N1C(=O)Cc1ccc2ccccc2c1` (stereo not given in full), the composite z-score in experiment [1] was -0.857; in [3], -0.163; in experiment [4] it was 1.1; in [5], 0.709; in experiment [6], -0.0718; in experiment [7], -0.0553. Besides, the composite z-score in experiment [8] came out at 0.0588; in [9], 0.54; in experiment [10] it was 0.273. Moreover, in experiment [2], the z-score came out at 0.198.

In the case of `CC(C)N1C(=O)[C@@]2(Cc3ccccc31)c1ccccc1C(=O)N(Cc1ccccc1C(F)(F)F)[C@H]2c1ccc(CO)cc1`, the composite z-score is 0.845 in [1]; -0.0311 in experiment [3]; -0.157 in [4]; -0.0481 in [5]; 0.0607 in experiment [6]; -0.09 in experiment [7]. Further, the composite z-score in experiment [8] was -0.0247; in experiment [9], 0.289; in experiment [10] it was -0.0261. The same compound gave a z-score in [2] of -0.329.

Take `CCCCCCCCCCC(O)C1C=CC2C(=O)N(C)C(=O)C2N1Nc1ccccc1` (stereo not given): the composite z-score in experiment [1] is 0.164; in experiment [3], -2.42; in [4] it was 0.194; in experiment [5], 1.19; in experiment [6] it was -0.252; in experiment [7], -0.121. For the same compound, the composite z-score in [8] was 0.101; in experiment [9], 0.504; in [10], -0.868. In addition, in [2], the z-score was -0.28.

On to `C=C(CCCC)/C(=C/C[C@@H](OC(C)=O)c1cccc(OCCO)c1)c1cc(C(=O)OC)ccc1OC`, for which the composite z-score in experiment [1] is 0.364; in experiment [3] it was -0.227; in [4], -0.405; in experiment [5], -0.788; in experiment [6] it was -0.119; in experiment [7], 0.111. Also, the composite z-score in experiment [8] is -0.18; in experiment [9], 0.714; in [10] it was 0.621. Also, the z-score in experiment [2] was -2.02.

For the compound `C=CCNC(=O)[C@H]1[C@@H]2C(=O)O[C@@H](c3ccccc3)[C@@H](c3ccccc3)N2[C@@H](c2ccc(O)cc2)[C@]12C(=O)Nc1ccc(C#CCC(C(=O)OC)C(=O)OC)cc12`, the composite z-score in experiment [1] is -0.952; in [3], -0.243; in [4], -0.416; in [5], -0.401; in experiment [6], -0.0495; in [7] it was 0.171. In addition, the values for the composite z-score in experiment [8], in experiment [9] and in experiment [10] were -0.302, 0.49 and 0.0559, respectively. For the same compound, in experiment [2], the z-score was -0.174.

With `COC(=O)C1=CC(CCCO)=CC(c2ccc(CN3CCCC3)cc2)N(C)C=C1C(=O)OC` (stereo not given), the composite z-score in experiment [1] turned out to be 1.3; in experiment [3], 0.0465; in [4], 1; in experiment [5], 0.316; in experiment [6], 0.002; in [7] it was 0.582. In addition, the composite z-score is 0.776 in experiment [8], 1.66 in [9] and 0.57 in [10]. In experiment [2], this compound returned a z-score of -0.979.

Regarding `[N-]=[N+]=NCc1ccccc1C[C@@]1(C(=O)NCCN2CCOCC2)N=C(c2ccc(OCCCO)cc2)O[C@@H]1c1ccccc1`, the composite z-score in [1] is 1.39; in experiment [3] it was -0.58; in experiment [4], 1.26; in experiment [5] it was 0.683; in experiment [6], 0.0391; in experiment [7], 0.358. Further, the composite z-score turned out to be 0.35 in experiment [8], 1.06 in experiment [9] and 1.19 in experiment [10]. Moreover, the z-score in experiment [2] was -2.6.

For `O=C1NC(=O)C2C1C=CC(C(O)C(O)CO)N2Nc1ccccn1` (stereo not given), the composite z-score in experiment [1] was 0.492; in [3], 0.322; in experiment [4], 0.339; in experiment [5] it was -0.635; in [6] it was 0.0502; in experiment [7], -0.0035. For the same compound, the composite z-score was -0.201 in experiment [8], 0.0465 in experiment [9] and 0.315 in experiment [10]. This compound showed a z-score in experiment [2] of 0.538.

With `C=CCNC(=O)[C@H]1[C@@H]2C(=O)O[C@@H](c3ccccc3)[C@@H](c3ccccc3)N2[C@@H](c2ccc(O)cc2)[C@]12C(=O)Nc1ccccc12`, the composite z-score in experiment [1] is 0.864; in experiment [3] it was -0.588; in experiment [4], 0.51; in experiment [5] it was 0.0876; in experiment [6], -0.148; in experiment [7] it was -0.0769. In addition, the composite z-score in [8] was -0.0089; in experiment [9], 1.33; in experiment [10], 0.269. Further, the z-score in experiment [2] is -0.462.

Turning to `C=CC[C@H](O)c1ccc(O)c(F)c1`, the composite z-score in experiment [1] was -2.12; in experiment [3] it was -1.13; in experiment [4], -0.829; in experiment [5], -0.589; in experiment [6], -0.229; in experiment [7], -0.138. Moreover, the composite z-score is -0.537 in experiment [8], -0.992 in experiment [9] and -0.328 in [10]. This compound also had a z-score in experiment [2] of -1.74.

Regarding `O=C1NC(=O)C2C1C=CC(C(O)c1ccc(F)cc1)N2Nc1ccc(Cl)cc1Cl` (stereo not given), the composite z-score in experiment [1] is 0.379; in experiment [3], -0.752; in [4], 0.805; in [5], 1; in experiment [6], -0.0403; in experiment [7], 0.867. Further, the results for the composite z-score in [8], in experiment [9] and in experiment [10] were 0.993, 0.68 and 0.712, respectively. The compound further had a z-score in experiment [2] of -0.659.

For `[N-]=[N+]=Nc1ccccc1C[C@]1(C(N)=O)COC(c2ccc(OCCCO)cc2)=N1`, the composite z-score in experiment [1] is 0.66; in experiment [3], -0.899; in experiment [4] it was 0.707; in [5], 0.694; in [6], -0.0462; in experiment [7], 0.486. The composite z-score in [8] was 0.381; in experiment [9] it was 1.02; in [10] it was -0.364. In experiment [2], this compound yielded a z-score of -1.17.

On to `COCCOC(=O)N1C(=O)[C@@]2(c3cc(C#CCNC(N)=O)ccc31)[C@H](c1ccccc1OCCO)N1[C@H](c3ccccc3)[C@H](c3ccccc3)OC(=O)[C@H]1[C@@H]2C(=O)N1CCCCCCC1`, for which the composite z-score in experiment [1] was 0.6; in experiment [3] it was 0.621; in experiment [4], 1.47; in [5], 0.716; in experiment [6], 0.14; in experiment [7], 0.31. Besides, the composite z-score in [8] was -0.499; in experiment [9] it was 1.02; in experiment [10] it was 1.68. Besides, in experiment [2], the z-score was -1.84.

As to `C=C(C(=O)CC[C@@H](OC(=O)c1ccccc1-c1ccccc1C(=O)O)c1ccc(CO)o1)C(C)C`, the composite z-score in experiment [1] is 0.476; in experiment [3], 0.367; in [4], -0.236; in experiment [5], -0.86; in experiment [6] it was -0.118; in [7] it was -0.349. Besides, the composite z-score in experiment [8] was -0.295; in [9] it was 1.27; in experiment [10], 0.101. This compound registered a z-score in [2] of -1.53.

For `CC(C)c1ccc(NN2C(C(O)C3=C[C@H]4C[C@@H](C3)C4(C)C)C=CC3C(=O)N(c4ccccc4)C(=O)C32)cc1` (stereo not given in full), the composite z-score was 0.796 in [1]; 0.368 in experiment [3]; 2.46 in [4]; 0.977 in experiment [5]; 0.0403 in experiment [6]; 0.907 in experiment [7]. Also, the composite z-score in [8] is 2.06; in [9] it was 1.54; in experiment [10], 1.64. In addition, the z-score in experiment [2] is -0.637.

Take `COc1ccc(C#Cc2ccc3c(c2)[C@]2(C(=O)N3)[C@H](c3ccccc3OCCO)N3[C@H](c4ccccc4)[C@H](c4ccccc4)OC(=O)[C@H]3[C@@H]2C(=O)NC[C@H](O)c2ccccc2)cc1`: the composite z-score in experiment [1] was 1.32; in experiment [3], 1.02; in experiment [4] it was 1.11; in [5], -0.127; in experiment [6] it was -0.0846; in [7], -0.16. Besides, the figures for the composite z-score in [8], in experiment [9] and in experiment [10] were -0.479, 1.01 and 1.26, respectively. This compound yielded a z-score in experiment [2] of -2.93.

As to `C=CCC(OC(C)=O)[C@@H]1[C@@H](N(Cc2ccc(-c3ccccc3)cc2)C(=O)Cc2ccc(OC)cc2)c2cc(OCCCO)ccc2N1C(=O)c1ccc2ccccc2c1` (stereo not given in full), the composite z-score is 0.242 in experiment [1]; 0.215 in [3]; 0.106 in experiment [4]; 0.335 in experiment [5]; -0.122 in experiment [6]; -0.153 in [7]. Moreover, the composite z-score was -0.57 in [8], 0.748 in experiment [9] and 0.284 in experiment [10]. This compound also gave a z-score in experiment [2] of -0.856.
